Reference: PubChem BioAssay (NCATS)
Unmarked numbers belong to inactive results. Records with an inconclusive call do not appear. A call without a number means that no potency is given here. Calls of active or inactive are those of the source. Calls come from the whole dose curve; as a rule, active = well fitted curve in the direction sought with a large enough effect; inconclusive = small, poorly fitted or top-dose-only effect, or another doubt; inactive = no such curve, though single readings can be large; an effect the other way counts as inactive or inconclusive.

Columns and labels:
[1] = biological target: Glutathione peroxidase 1 (Homo sapiens) (UniProt P07203); experiment: Primary qHTS Assay for Inhibitors of Recombinant Selenoprotein Glutathione Peroxidase 1 (GPX1) (AID 1845191); note: nearly all actives have a fitted effect of over 65% in size
Sequence of Glutathione peroxidase 1 (Homo sapiens) (P07203 whole entry, looked up): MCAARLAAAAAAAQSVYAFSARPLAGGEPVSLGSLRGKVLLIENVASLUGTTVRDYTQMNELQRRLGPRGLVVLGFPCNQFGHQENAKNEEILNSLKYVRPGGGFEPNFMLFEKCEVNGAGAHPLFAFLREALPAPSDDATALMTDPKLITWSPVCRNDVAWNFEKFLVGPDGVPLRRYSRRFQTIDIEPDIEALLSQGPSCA
Method in brief: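 GPX1 10 nM, GR 100 nM, GSH 1 mM, NADPH 0.5 mM, CHP 0.5 mM (final). 30-min cpd preincubation, RT. Ex340/Em450 read t=0, t=15 min.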

[2] = biological target: Phospholipid hydroperoxide glutathione peroxidase GPX4 (Homo sapiens) (UniProt P36969); experiment: Primary qHTS Assay for Inhibitors of Recombinant Selenoprotein Glutathione Peroxidase 4 (GPX4) (AID 1845192); note: nearly all actives have a fitted effect of over 65% in size; for activity change, negative = inhibition: series mostly up to about 50 µM
Sequence of Phospholipid hydroperoxide glutathione peroxidase GPX4 (Homo sapiens) (P36969 whole entry, looked up): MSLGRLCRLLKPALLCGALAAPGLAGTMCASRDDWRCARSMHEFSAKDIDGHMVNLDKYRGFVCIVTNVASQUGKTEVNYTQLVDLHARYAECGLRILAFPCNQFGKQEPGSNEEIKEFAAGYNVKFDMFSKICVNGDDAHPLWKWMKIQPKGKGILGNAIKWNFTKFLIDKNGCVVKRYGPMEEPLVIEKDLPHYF
Method in brief: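 qHTS, GR-coupled: GPX4 200 nM + cpd 30 min RT → GSH 1 mM, NADPH 0.5 mM, GR 100 nM → CHP 0.5 mM start; fluor 340/450 at t0 and t15 min; no-enzyme wells as control.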

[3] = biological target: Luciferin 4-monooxygenase (Photinus pyralis) (UniProt P08659); experiment: Primary firefly luciferase (FLuc) qHTS assay for identification of artifact compounds. (AID 1845220); note: nearly all actives have a fitted effect of over 60% in size; for activity change, negative = inhibition: series mostly up to about 54 µM
Method in brief: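 qHTS, 15 min compound preincubation with substrate (10 uM luciferin, 10 uM ATP) at RT, then 10 nM FLuc; 5 min; luminescence; % inhibition vs no-enzyme/DMSO controls, 4-parameter Hill fit.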

[4] = Primary fluorescence-based thiol-reactive (MSTI) qHTS assay for identification of artifact compounds. (AID 1845221); note: nearly all actives have a fitted effect of over 65% in size; note: potency is the fitted concentration of half-maximal effect;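 for activity change, negative = thiol reactive: series mostly up to about 54 µM; thiol-reactive compounds lower the probe fluorescence signal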
Method in brief: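 A multi-concentration qHTS design tested compounds against 4 uM MSTI, pH 7.4 phosphate-buffered saline. Plates were protected from light for 1 h at room temperature before imaging fluorescence.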

[5] = test system: Nanoluciferase (engineered Oplophorus gracilirostris luciferase); experiment: Primary Nanoluciferase (NLuc) qHTS assay for identification of artifact compounds. (AID 1845222); note: series mostly up to about 54 µM
Method in brief: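 Luminescence read-out of secreted NLuc in S16 cell conditioned medium (1:55); compounds tested with 15 min RT preincubation, then Nano-Glo substrate 1:100, 5 min. % inhibition vs no-enzyme and DMSO controls, 4-parameter Hill fit.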

[6] = Primary redox qHTS assay for identification of artifact compounds. (AID 1845223)
Method in brief: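 Redox-cycling detection via DTT (250 uM final) oxidation coupled to Amplex Red (25 uM)/HRP (250 mU/mL) in HBSS. 15 min preincubation plus 30 min after DTT, room temperature. Ex/Em 525/598 nm; 4-parameter Hill fit against DMSO and 10 uM DA3003.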

SMILES	Potency [1]	Potency [2]	Potency [3]	Potency [4]	outcome [5]	outcome [6]	outcome [1]	activity change, negative = inhibition [2]	outcome [3]	activity change, negative = thiol reactive [4]	activity, negative = inhibition [5]	redox activity (% of DA3003) [6]
C[C@H]1C(=O)O[C@H]2[C@H](O)[C@]34C5OC(=O)[C@]3(O[C@@H]3OC(=O)[C@H](O)C34[C@H](C(C)(C)C)[C@H]5O)C12O (stereo not given in full)	inactive	inactive	inactive	inactive	inactive	inactive	–	–	–	–	–	–
CN1C(=O)N(c2ccc(C#N)c(C(F)(F)F)c2)C(=O)[C@]1(CO)c1ccccc1	inactive	inactive	inactive	inactive	inactive	inactive	–	–	–	–	–	–
CC(C)[C@@H](CN1CC[C@@](C)(c2cccc(O)c2)[C@@H](C)C1)NC(=O)[C@H]1Cc2ccc(O)cc2CN1	inactive	inactive	inactive	inactive	inactive	inactive	–	–	–	–	–	–
C/C=C(\C)C(=O)O[C@H]1[C@H](OC(C)=O)[C@]2(CO)[C@H](O)[C@H](O)[C@]3(C)C(=CCC4[C@@]5(C)CC[C@H](O[C@@H]6O[C@H](C(=O)O)[C@@H](O)[C@H](O[C@@H]7OC[C@H](O)[C@H](O[C@@H]8OC[C@H](O)[C@H](O)[C@H]8O)[C@H]7O)[C@H]6O[C@@H]6O[C@H](CO)[C@@H](O)[C@H](O)[C@H]6O)C(C)(C)C5CC[C@]43C)[C@@H]2CC1(C)C (stereo not given in full)	–	–	–	–	–	–	inactive [at 9.52 µM]	2.03% [at 9.73 µM]	inactive [at 11.6 µM]	214% [at 11.5 µM]	2.49% [at 11.6 µM]	9.29% [at 11.5 µM]
CC(=O)OC12C(O)C(C)C3(O)C4C=C(C)C(=O)C4CC(CO)=CC3C1C2(C)C (stereo not given)	inactive	inactive	inactive	inactive	inactive	inactive	–	–	–	–	–	–
C[C@]12CC[C@@H](O)C[C@H]1CC[C@@H]1[C@@H]2CC[C@]2(C)C(=O)CC[C@@H]12	inactive	inactive	inactive	inactive	inactive	inactive	–	–	–	–	–	–
COc1ccccc1CN[C@H]1C2CCN(CC2)[C@H]1C(c1ccccc1)c1ccccc1	inactive	inactive	inactive	inactive	inactive	inactive	–	–	–	–	–	–
OC1(c2ccc(Cl)cc2)c2ccccc2C2=NCCN21 (stereo not given)	inactive	inactive	inactive	inactive	inactive	inactive	–	–	–	–	–	–
CC1=C2C[C@H]3[C@@H](CC=C4C[C@@H](O)CC[C@@]43C)[C@@H]2CC[C@]12O[C@@H]1C[C@H](C)CN[C@H]1[C@H]2C	inactive	inactive	inactive	inactive	inactive	inactive	–	–	–	–	–	–
COC1C(O)C(OC2CCC3(C=O)C(CCC4C3CCC3(C)C(C5=CC(=O)OC5)CCC43O)C2)OC(C)C1OC1OC(CO)C(O)C(O)C1O (stereo not given)	inactive	inactive	inactive	inactive	inactive	inactive	–	–	–	–	–	–
CC12CCC3C(CCC4(O)CC(O)CCC34C=O)C1(O)CCC2C1=CC(=O)OC1 (stereo not given)	inactive	inactive	inactive	inactive	inactive	inactive	–	–	–	–	–	–
N#C[C@@H](O[C@@H]1O[C@H](CO[C@@H]2O[C@H](CO)[C@@H](O)[C@H](O)[C@H]2O)[C@@H](O)[C@H](O)[C@H]1O)c1ccccc1	inactive	inactive	inactive	inactive	inactive	inactive	–	–	–	–	–	–
COC1C(O)C(C)OC(OC2C(CO)O[C@@H](O[C@@H]3CC4CCC5C(CC[C@]6(C)[C@@H](C7=CC(=O)OC7)CC[C@]56O)[C@@]4(C)[C@H](O)C3)C(O)C2O)C1O (stereo not given in full)	inactive	inactive	inactive	inactive	inactive	inactive	–	–	–	–	–	–
C=C(C)[C@H]1O[C@H]2CC[C@@]3(C)[C@@](O)(CC[C@H]4[C@@H]5OC(C)(C)[C@H]6C[C@@H]7C(=C)Cc8c(Cl)cc9[nH]c(c5c9c8[C@@]76O)[C@@]43C)[C@]23O[C@@H]3[C@H]1O	inactive	inactive	inactive	6.3 µM (active)	inactive	inactive	–	–	–	–	–	–
CC(C)=C1CC[C@]23CO[C@H](C2)[C@@](O)(C(=O)O)CCC13 (stereo not given in full)	inactive	inactive	inactive	inactive	inactive	inactive	–	–	–	–	–	–
Clc1ccc(OCC2=NCCN2)cc1Cl	inactive	inactive	inactive	inactive	inactive	inactive	–	–	–	–	–	–
CN1[C@H]2C[C@H](OC(=O)[C@H](CO)c3ccccc3)C[C@@H]1[C@@H](O)C2	inactive	inactive	inactive	inactive	inactive	inactive	–	–	–	–	–	–
C=C(CO)C(=O)O[C@H]1C/C(C)=C/CC/C(CO)=C/[C@H]2OC(=O)C(=C)[C@H]12	inactive	inactive	inactive	inactive	inactive	inactive	–	–	–	–	–	–
COC1CC(O[C@H]2CC[C@@]3(C)C(=CCC4C3C(O)[C@@H](O)[C@]3(C)[C@@H](C(C)=O)CC[C@]43O)C2)OC(C)C1OC1CC(OC)C(OC2OC(C)C(O)C(O)C2O)C(C)O1 (stereo not given in full)	inactive	inactive	–	–	–	–	–	–	inactive [at 11.6 µM]	105% [at 11.5 µM]	4.68% [at 11.6 µM]	8.26% [at 11.5 µM]
CCC(C)(OC(C)=O)C(=O)O[C@H]1[C@H](OC(C)=O)C[C@@H]2[C@@](C)([C@@H]3C[C@H]4C=CO[C@H]4O3)[C@H](C)C[C@H](OC(C)=O)[C@@]2(COC(C)=O)[C@@]12CO2 (stereo not given in full)	inactive	inactive	inactive	inactive	inactive	inactive	–	–	–	–	–	–
